Laboratory results as given in the supplement of paper PMC6555819.

Assays:
Assay in all cases: PBM binding z-score (relative to random genomic background probes); higher = stronger binding; sequences stand for … in GC…GCGATTGACAGCGTAGAATGAAGG
[1] = test system: RARb homodimer (NR concentration 270 nM)
Summary of the method: (§1)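 Binding z-scores were set against random background probes. The data came from custom Agilent 4×180K protein-binding microarrays carrying double-stranded probes with 34-nt variable regions, incubated 1 h with ligand-free nuclear receptor dimers. Partner-specific antibodies detected binding, and scanned fluorescence was regression-normalized.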

[2] = test system: RARg:RXRa (NR concentration 270 nM, RXRa partner concentration 90 nM)
Summary of the method: as §1

[3] = test system: RARg homodimer (NR concentration 270 nM)
Summary of the method: as §1

[4] = test system: RXRa DBDmut IVT, anti-RXR (DBD mutation: RXRa K156A/R161A, NR concentration 90 nM)
Summary of the method: as §1

[5] = test system: RXRa homodimer (NR concentration 180 nM)
Summary of the method: as §1

[6] = test system: THRa:RXRa (NR concentration 90 nM, RXRa partner concentration 90 nM)
Summary of the method: as §1

[7] = test system: THRa homodimer (NR concentration 90 nM)
Summary of the method: as §1

[8] = test system: VDR homodimer (NR concentration 270 nM)
Summary of the method: as §1

Row | Sequence | PBM binding z-score [1] | PBM binding z-score [2] | PBM binding z-score [3] | PBM binding z-score [4] | PBM binding z-score [5] | PBM binding z-score [6] | PBM binding z-score [7] | PBM binding z-score [8]
1 | CGGAGTAGGTTACGAGGGGGCATTCAGTGCGAAT | 2.45 | 3.35 | 2.86 | 2.04 | 2.09 | 3.8 | 0.507 | 3.73
2 | CCGAGTAGGTTACGAGTGGGCATTCAGTGCGAAT | 0.401 | 0.298 | 0.292 | -0.0539 | 0.364 | 0.606 | -0.579 | 0.108
3 | CCGAGTAGGTTACGAGGGGGTATTCAGTGCGAAT | 1.15 | 1.98 | 1.63 | 0.847 | 1.17 | 2.6 | 0.46 | 1.11
4 | CCGAGTAGGTTACGAGGGGGCATACAGTGCGAAT | 2.29 | 3.21 | 2.68 | 1.2 | 2.14 | 3.61 | 0.618 | 2.68
5 | TTACAAAGGTGAAAGGTCGTTGATGCACGCCTTG | 3.48 | 5.85 | 3.31 | 1.05 | 7.68 | 3.11 | 0.398 | 1.64
6 | GTACCAAGGTGAATAGGTCGTTGATGAGTAGGCG | 1.89 | 2.73 | 1.44 | 0.0133 | 1.92 | 1.79 | 0.526 | 0.496
7 | ATCTGTAGGTTAGGGTCATTCAGAAAGTAGGGAA | 3.65 | 4.2 | 3.96 | 2.35 | 5.32 | 4.19 | 3.53 | 4.36
8 | CGAACTAGGTCAAAGGACACTGAAAGGCGACGTA | 3.06 | 4.19 | 4.7 | 1.6 | 3.12 | 2.69 | 0.861 | 0.852
9 | CCGAGTAGGTTACGAGGGGGCATTAAGTGCGAAT | 2.04 | 3.1 | 2.45 | 1.56 | 2.14 | 3.52 | 0.655 | 3.56
10 | TCGAGTAGGTTACGGGGGCACTCAGGGATGAAGA | 2.3 | 3.39 | 2.3 | 1.2 | 2.84 | 3.4 | 1.09 | 1.68
11 | CGAACTAGGTCACCAGGACCGTGAAGAGGTTGGA | 3.25 | 4.44 | 5.18 | 1.08 | 3.5 | 2.89 | 1.07 | 0.39
12 | TCGAGTAGGTTACTGGGGCATTCAGGGATGAAGA | 0.974 | 0.621 | 0.564 | 0.0231 | 0.761 | 1.83 | -0.116 | -0.285
13 | CGAACTAGGTCAAAGGACAGCGAAAGGCGACGTA | 3.05 | 4.13 | 4.72 | 1.85 | 3.19 | 2.46 | 0.406 | 0.311
14 | ATATGTAGGTTAGGGTCTTTCAGAAAGTAGGGAA | 0.963 | 0.711 | 0.651 | 0.741 | 0.743 | 1.51 | 1.22 | 0.739
15 | CTATGTAGGTTAAGGGGCTCATTCAGTTTGAAAG | 0.464 | 0.537 | 0.331 | 0.357 | 0.409 | 0.521 | 0.0604 | 0.323
16 | CTATGTAGGTTAAGGGGGTCATGCAGTTTGAAAG | 4.24 | 5.46 | 4.16 | 2.12 | 6.12 | 4.11 | 2.49 | 5
17 | ATCCAAAGGTCGAGGTGAGTATAGAGAAAGGGAA | 3.21 | 4.69 | 4.83 | 1.19 | 5.1 | 3.07 | 1.07 | 1.09
18 | TCGAGTAGGTTACGGGGGCATCCAGGGATGAAGA | 2.2 | 3.36 | 2.37 | 1.27 | 2.88 | 3.66 | 1.12 | 2.47
19 | CCGAGTAGGTTACGAGGGGGGATTCAGTGCGAAT | 1.82 | 2.43 | 1.99 | 1.88 | 1.24 | 3.19 | 1.76 | 1.94

Row | Sequence | PBM binding z-score [1] | PBM binding z-score [2] | PBM binding z-score [3] | PBM binding z-score [4] | PBM binding z-score [5] | PBM binding z-score [6] | PBM binding z-score [7] | PBM binding z-score [8]
20 | GCTGCTAGGTCAGGTTGGTCAGCTAACGGGTACG | 2.53 | 2.7 | 3.45 | 0.582 | 0.927 | 1.84 | 0.48 | 0.466
21 | CGTCAAAGTTCAAGGTAATGTAACAGAAAGCAGC | 4.04 | 5.25 | 6.13 | 4.23 | 4.26 | 2.88 | 0.964 | 3.14
22 | TCTAGTTGGTCACGGGGGTCACACACGACGGGTA | 4.5 | 6.36 | 5.7 | 2.07 | 6.5 | 4.03 | 3.01 | 4.15
23 | CCTAGTTGGTCAGGAGGTCACATACCGGATATGA | 4.17 | 4.57 | 3.85 | 0.947 | 3.92 | 3.32 | 2.13 | 2.4
24 | CCTAGTGGGCCAAAGGTCATTGATTCCAATGCTC | 4.6 | 5.89 | 4.92 | 1.92 | 6.9 | 3.22 | 0.756 | 3.23
25 | CGAACTAGGTCACCAGGCCAGTGAAGAGGTTGGA | 3.33 | 4.61 | 5.11 | 1.05 | 3.21 | 2.98 | 0.969 | 0.372
26 | ACTCGGAGGACAAAGGTGAGAGCTACGCCAGTGA | 1.79 | 2.63 | 1.82 | 0.453 | 1.5 | 1.68 | 0.221 | 0.0446
27 | ATATGTAGGTTAGCGGGGGTCATTCAGACTAGGC | 4.17 | 5.25 | 4.26 | 2.7 | 6.22 | 4.82 | 2.75 | 5.45
28 | TCATATAGGTAATAAAGGTGAAAGTCGGCATCTA | 1.76 | 1.51 | 0.992 | 1.83 | 2.06 | 1.59 | 0.669 | 0.491
29 | ATTTGTAGGTTATCGGGTCATTCAGTTTGCGCAT | 3.53 | 3.69 | 3.01 | 1.95 | 3.61 | 3.6 | 3.62 | 4.42
30 | ATATGTAGGTTAGCTGGCGTCATTCAGACTAGGC | -0.15 | 0.427 | 0.556 | -0.166 | 0.485 | -0.223 | -0.829 | -0.39
31 | CATACAGGGTAAGCTAGGCCAGAGTAGGGACGGC | 0.192 | 0.225 | 0.59 | -0.744 | 0.077 | 1.49 | -0.191 | -0.259
32 | AGAATGAGGTTAAGATTAGGGAAACAGAATACAT | 0.693 | 1.98 | 1.56 | 1.13 | 2.57 | 2.63 | 0.72 | 0.435
33 | ACTAGTTGGTCAGCTGAGGTCACACAAAATTCGG | 4.3 | 4.32 | 4.78 | 1.52 | 4.23 | 5.01 | 5.35 | 3.83
34 | ATCGAAAGGTGGACGAGGTGAGTATACACCGTTT | 0.375 | 0.545 | 0.833 | -0.461 | 0.799 | 1.77 | 0.434 | -0.347
35 | TAGCCTAGGCCATGGGCCAGTATACCACGCGAAC | -0.0202 | -0.148 | 0.285 | -1.69 | -0.256 | -0.253 | -0.645 | -0.837
36 | CCTACTGGGCCAACAAGGTCATTGATGCCGATAA | 3.24 | 2.97 | 2.76 | 0.655 | 3 | 3.4 | 2.41 | 3.7
37 | AGTCGGAGGACAAAGGTCAGAGCTACGCCAGTGA | 4.3 | 6.16 | 5.52 | 0.767 | 5.6 | 3.63 | 0.663 | 1.37
38 | TCGAGTAGGTTATGGGGGCATTCAGGGATGAAGA | 2.17 | 2.62 | 1.29 | 1.84 | 2.1 | 3.99 | 1.84 | 2.57

Row | Sequence | PBM binding z-score [1] | PBM binding z-score [2] | PBM binding z-score [3] | PBM binding z-score [4] | PBM binding z-score [5] | PBM binding z-score [6] | PBM binding z-score [7] | PBM binding z-score [8]
39 | GGAACGGGGGCAAGTTGATAGCAGAGTTTGATGG | 2.35 | 3.33 | 3.16 | 3.37 | 2.6 | 2.51 | 1.27 | 4.04
40 | TAGCCTAGGTCATGGGCCAGTTTACCACGCGAAC | 3.04 | 4.68 | 4.8 | 0.567 | 4 | 3.22 | 1.42 | 0.669
41 | AGAATGAGGTTACACGTAGATCAGGGAAGAAAGT | 1.16 | 2.34 | 1.89 | 1.23 | 2.3 | 2.75 | 1.12 | 0.772
42 | TAGCCTAGGTCATTGTGCCAGTATAGTACGCATC | 2.7 | 3.4 | 3.77 | 1.9 | 2.17 | 2.61 | 1.03 | 1.2
43 | CCTGCTAGGTCAATGGTCAGCTAAAGCAGCTCGC | 3.08 | 3.62 | 4.47 | 1.7 | 2.3 | 2.29 | 0.588 | 0.186
44 | ATCGAAAGGTCGAAGGTGAGTACACCCACCCGAA | 2.79 | 4.39 | 4.08 | 1.13 | 4.96 | 2.54 | -0.0194 | 2.07
45 | GATACAAGGTCAGCTAGAGGCCAGAGTATGGAAA | 3.93 | 6.83 | 6.32 | 2.06 | 4.28 | 3.44 | 1.18 | 1.09
46 | CTATGTTGGTTAAGGGGGTCATTCAGTTTGAAAG | 3.86 | 4.63 | 3.46 | 2.63 | 5.18 | 3.75 | 3.17 | 6.63
47 | CCGAGTAGGTTATGAGGGGGCATTCAGTGCGAAT | 2.32 | 2.98 | 2.83 | 1.66 | 1.95 | 3.88 | 1.86 | 3.74
48 | TAGCCTAGGTCATTCAGGGGCCAGTATGGAAAGC | 3.26 | 6.2 | 4.83 | 1.72 | 2.92 | 3.67 | 0.641 | 1.17
49 | CTATGTAGGTTAAGGGGGTCATTCACTTTGAAAG | 3.95 | 5.11 | 4.05 | 2.33 | 5.85 | 3.53 | 1.72 | 5.5
50 | CAATCTAGGTCACGAAAGGTCAAAGTCGAATGAC | 5.85 | 8.09 | 8.64 | 2.58 | 8.63 | 5.02 | 3.08 | 3.66
51 | TCTAGTTGGTCAAAGGCCACACACTCGAAATGCG | 1.9 | 1.77 | 1.42 | 0.875 | 1.71 | 0.626 | 0.029 | -0.00157
52 | CAGAGTAGGTTACGAGGGGGCATTCAGTGCGAAT | 2.26 | 3.13 | 2.84 | 1.78 | 2.2 | 3.68 | 1.15 | 4.2
53 | TCGAGTAGGTTTCGGGGGCATTCAGGGATGAAGA | 1.5 | 2.01 | 1.38 | 1.48 | 1.5 | 3.54 | 1.69 | 3.56
54 | TCGAGTAGGTTACGGGGGCTTTCAGGGATGAAGA | 1.29 | 1.96 | 1.19 | 1.17 | 1.69 | 2.43 | 0.921 | 0.544
55 | ATATGTAGGTTAGGGTGATTCAGAAAGTAGGGAA | 1.48 | 0.779 | 0.813 | 0.979 | 1.02 | 2 | 1.65 | 0.713
56 | CGCCCAAGGTCAGCAGGTCAGTGAAAGCGACGTG | 4.99 | 6.47 | 6.63 | 2.48 | 5.3 | 3.63 | 2.02 | 1.38
